Reference: PubChem BioAssay (Tox21)
Inconclusive results are not listed. Where a structure was tested more than once in an assay, its records may differ in their call. The source made the active and inactive calls. Unless noted, calls come from the whole dose curve; as a rule, active = well fitted curve in the direction sought with a large enough effect in the repeat runs; inconclusive = weak or mixed curves; inactive = no such curve, though single readings can be large; an effect the other way counts as inactive or inconclusive.

What was measured:
[1] = qHTS RealTime-Glo MT Cell Viability Assay in HEK293 cells - 0 hour (AID 1224880); details: RealTime-Glo luminescence; series mostly up to 76.8 µM; note: top concentration of the series differs between compounds; nearly all actives have a fitted effect of over 45% in size
In short: (§1)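 Luminescence, which tracks viable cell number through reduction of the prosubstrate to a NanoLuc substrate, was read over continuous 37 C culture. Cells (600/well) were premixed with reagent and rested 5 h before 23 nL of compound in DMSO was pinned.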

[2] = A CellTox Green Cytotoxicity Assay to monitor cytotoxicity in HEK293 cells - 32 hour (AID 1224881); details: CellTox Green fluorescence; series mostly up to 76.8 µM; note: nearly all actives have a fitted effect of over 40% in size; note: potency is the fitted concentration of half-maximal effect
In short: (§2)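 Fluorescence from a DNA-binding dye excluded by viable cells was measured repeatedly in the same HEK293 wells (600 cells/well) during continuous compound exposure at 37 C. Each assay gives one read point: 0, 8, 16, 24, 32 or 40 h.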

[3] = A CellTox Green Cytotoxicity Assay to monitor cytotoxicity in HepG2 cells - 0 hour (AID 1224882); details: CellTox Green fluorescence; series mostly up to 76.8 µM; note: nearly all actives have a fitted effect of over 35% in size
In short: (§3)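 Real-time cytotoxicity: fluorescence of a cell-impermeant cyanine dye binding DNA of dead HepG2 cells, measured repeatedly (0–40 h) during compound exposure at 37 C. Cells seeded 600/well with reagent, dosed after 5 h.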

[4] = A CellTox Green Cytotoxicity Assay to monitor cytotoxicity in HepG2 cells - 32 hour (AID 1224883); details: CellTox Green fluorescence; series mostly up to 76.8 µM; note: nearly all actives have a fitted effect of over 50% in size; note: potency is the fitted concentration of half-maximal effect
In short: as §3

[5] = A CellTox Green Cytotoxicity Assay to monitor cytotoxicity in HEK293 cells - 8 hour (AID 1224884); details: CellTox Green fluorescence; series mostly up to 76.8 µM; note: nearly all actives have a fitted effect of over 35% in size
In short: as §2

[6] = qHTS RealTime-Glo MT Cell Viability Assay in HEK293 cells - 24 hour (AID 1224886); details: RealTime-Glo luminescence; series mostly up to 76.8 µM; note: nearly all actives have a fitted effect of over 50% in size; note: potency is the fitted concentration of half-maximal effect
In short: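 Viability tracked continuously by luminescence as live cells reduce a prosubstrate for NanoLuc; HEK293 cells preincubated 5 h, compound-treated at 37 C, and read at 0, 8, 16, 24, 32 and 40 h.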

[7] = A CellTox Green Cytotoxicity Assay to monitor cytotoxicity in HEK293 cells - 16 hour (AID 1224888); details: CellTox Green fluorescence; series mostly up to 76.8 µM; note: nearly all actives have a fitted effect of over 35% in size
In short: as §2

[8] = qHTS RealTime-Glo MT Cell Viability Assay in HepG2 cells - 0 hour (AID 1224889); details: RealTime-Glo luminescence; series mostly up to 76.8 µM; note: nearly all actives have a fitted effect of over 50% in size
In short: (§4)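 Viability was tracked continuously by NanoLuc luminescence from prosubstrate reduced by living HepG2 cells, at successive time points over 40 h of compound exposure. Cells with reagent were preincubated 5 h at 37 °C before compound addition.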

[9] = A CellTox Green Cytotoxicity Assay to monitor cytotoxicity in HepG2 cells - 8 hour (AID 1224890); details: CellTox Green fluorescence; series mostly up to 76.8 µM; note: nearly all actives have a fitted effect of over 45% in size
In short: as §3

[10] = qHTS assay to identify small molecule antagonists of the estrogen receptor alpha (ER-alpha) signaling pathway using the BG1 cell line in the presence of 0.1 nM 17-beta-estradiol - cell viability counter screen (AID 1259241); details: VM7Luc4E2 (BG1) viability, CellTiter-Fluor protease, 22 h, 0.1 nM estradiol agonist added; series mostly up to 92.4 µM; note: nearly all actives have a fitted effect of over 40% in size
In short: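 CellTiter-Fluor read (30 min, 37C) on ER-alpha/ERE-luc VM7Luc4E2 cells; 22 hr compound treatment; agonist 0.1 nM E2 final; same-well multiplex.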

[11] = target: Estrogen receptor (Homo sapiens) (UniProt P03372); assay: qHTS assay to identify small molecule antagonists of the estrogen receptor alpha (ER-alpha) signaling pathway using the BG1 cell line in the presence of 0.1 nM 17-beta-estradiol (AID 1259244); details: VM7Luc4E2 (BG1) ERE-luciferase, antagonist mode, 0.1 nM E2, 22 h; series mostly up to 92.4 µM; note: nearly all actives have a fitted effect of over 50% in size; note: potency is the fitted concentration of half-maximal effect
In short: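 Luciferase luminescence (ONE-Glo, 30 min at room temperature) was read after 22 hr at 37C exposure to compounds plus 17beta-estradiol at 0.1 nM final. Cells were VM7Luc4E2 with endogenous ER-alpha and an ERE-driven luciferase, pre-cultured 5 days in hormone-depleted medium.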

[12] = qHTS assay to identify small molecule HDAC inhibitors (AID 1259364); details: HCT-116 HDAC-Glo I/II luminescence, 2 h; series mostly up to 92.4 µM; note: top concentration of the series differs between compounds; nearly all actives have a fitted effect of over 45% in size
In short: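 Luminescence read after 30 min room-temperature HDAC-Glo incubation measures cellular class I/II HDAC activity. Compounds were applied for 2 hr at 37 C to HCT-116 wild-type cells seeded the day before.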

[13] = qHTS assay to identify small molecule HDAC inhibitors - cell viability counter screen (AID 1259365); details: HCT-116 viability, CellTiter-Glo ATP luminescence, 2 h; series mostly up to 92.4 µM; note: nearly all actives have a fitted effect of over 50% in size; note: potency is the fitted concentration of half-maximal effect
In short: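 To flag cytotoxic hits, 1,500 wild-type HCT-116 cells per well, plated the day before, receive test compounds for 2hr at 37 C before CellTiter-Glo reagent and a luminescence read.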

[14] = qHTS assay to identify small molecule antagonists of the sonic hedgehog signaling (Shh) pathway - cell viability counter screen (AID 1259367); details: NIH/3T3 Gli1-Luc viability, CellTiter-Fluor, 24 h; series mostly up to 92.4 µM; note: nearly all actives have a fitted effect of over 55% in size; note: potency is the fitted concentration of half-maximal effect
In short: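 Cytotoxicity was assessed in parallel with Shh reporter activity by measuring live-cell protease fluorescence (CellTiter-Fluor) in NIH/3T3 cells stably carrying Gli1-Luc, treated with compound under conditioned medium stimulation for 23 hr plus 1 hr reagent incubation.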

[15] = qHTS RealTime-Glo MT Cell Viability Assay in HepG2 cells - 16 hour (AID 1224885); details: RealTime-Glo luminescence; series mostly up to 76.8 µM; note: nearly all actives have a fitted effect of over 50% in size
In short: as §4

[16] = qHTS RealTime-Glo MT Cell Viability Assay in HEK293 cells - 8 hour (AID 1224887); details: RealTime-Glo luminescence; series mostly up to 76.8 µM; note: nearly all actives have a fitted effect of over 50% in size; note: potency is the fitted concentration of half-maximal effect
In short: as §1

[17] = qHTS assay to identify small molecule antagonists of the androgen receptor (AR) signaling pathway using the MDA cell line in the presence of 0.5 nM R1881 - cell viability counter screen (AID 1259242); details: MDA-kb2 viability, CellTiter-Fluor protease fluorescence, 16 h; series mostly up to 92.4 µM; note: nearly all actives have a fitted effect of over 45% in size
In short: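 Live-cell protease activity was measured by CellTiter-Fluor fluorescence after 30 min. Before that, MDA-kb2 MMTV-luciferase cells had 16 hr at 37C without CO2, exposed to test compounds and 0.5 nM R1881 final.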

[18] = qHTS assay to identify small molecule agonists of the sonic hedgehog signaling (Shh) pathway - cell viability counter screen (AID 1259366); details: NIH/3T3 Gli1-Luc viability, CellTiter-Fluor, 24 h; series mostly up to 92.4 µM; note: nearly all actives have a fitted effect of over 50% in size; note: potency is the fitted concentration of half-maximal effect
In short: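 Fluorescence from CellTiter-Fluor reports live cells in this counter screen. NIH/3T3-derived Gli1-Luc reporter cells receive test compounds for 24hr at 37C; reagent goes in at 23hr.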

[19] = target: Androgen receptor (Homo sapiens) (UniProt P10275); assay: qHTS assay to identify small molecule antagonists of the androgen receptor (AR) signaling pathway using the MDA cell line in the presence of 0.5 nM R1881 (AID 1259243); details: MDA-kb2 MMTV-luciferase, R1881 0.5 nM, 16 h; series mostly up to 92.4 µM; note: nearly all actives have a fitted effect of over 50% in size; note: potency is the fitted concentration of half-maximal effect
In short: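 Luminescent reporter readout (ONE-Glo, 30 min, room temperature) after 16 hr co-treatment of MDA-kb2 cells with test compounds and 0.5 nM R1881 final, at 37C without CO2. The MMTV-driven luciferase responds to both AR and GR.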

[20] = qHTS assay to identify small molecule phospholipidosis (PLD) inducers (AID 1259344; active = well fitted curve in the direction sought with a large enough effect; an effect the other way counts as inactive or inconclusive); details: HepG2 phospholipidosis, LipidTOX Red imaging, 24 h; series mostly up to 38.3 µM
In short: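 Cells (HepG2, 900 per well) attach for 4 h, receive LipidTOX Red and compound together, incubate 24 h at 37 C, are fixed 30 min with paraformaldehyde/Hoechst, then imaged at one site per well.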

Measured: Potency

Chain of Estrogen receptor (Homo sapiens) (P03372 whole entry, looked up): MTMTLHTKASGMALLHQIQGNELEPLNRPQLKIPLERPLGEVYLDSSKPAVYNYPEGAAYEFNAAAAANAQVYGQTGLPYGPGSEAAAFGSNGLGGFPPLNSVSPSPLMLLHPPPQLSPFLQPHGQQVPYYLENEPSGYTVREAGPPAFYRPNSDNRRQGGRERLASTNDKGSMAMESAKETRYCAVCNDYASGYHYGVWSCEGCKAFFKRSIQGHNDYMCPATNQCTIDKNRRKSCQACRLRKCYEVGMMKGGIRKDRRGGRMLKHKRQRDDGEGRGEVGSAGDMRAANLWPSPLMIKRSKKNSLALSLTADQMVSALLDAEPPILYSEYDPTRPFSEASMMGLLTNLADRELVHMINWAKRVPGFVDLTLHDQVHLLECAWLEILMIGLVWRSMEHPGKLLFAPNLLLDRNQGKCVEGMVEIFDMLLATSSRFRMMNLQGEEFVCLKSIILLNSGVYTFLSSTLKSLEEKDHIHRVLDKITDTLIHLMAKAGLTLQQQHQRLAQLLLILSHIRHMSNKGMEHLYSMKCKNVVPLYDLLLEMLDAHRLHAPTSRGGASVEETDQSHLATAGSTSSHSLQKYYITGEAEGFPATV
Chain of Androgen receptor (Homo sapiens) (P10275 whole entry, looked up): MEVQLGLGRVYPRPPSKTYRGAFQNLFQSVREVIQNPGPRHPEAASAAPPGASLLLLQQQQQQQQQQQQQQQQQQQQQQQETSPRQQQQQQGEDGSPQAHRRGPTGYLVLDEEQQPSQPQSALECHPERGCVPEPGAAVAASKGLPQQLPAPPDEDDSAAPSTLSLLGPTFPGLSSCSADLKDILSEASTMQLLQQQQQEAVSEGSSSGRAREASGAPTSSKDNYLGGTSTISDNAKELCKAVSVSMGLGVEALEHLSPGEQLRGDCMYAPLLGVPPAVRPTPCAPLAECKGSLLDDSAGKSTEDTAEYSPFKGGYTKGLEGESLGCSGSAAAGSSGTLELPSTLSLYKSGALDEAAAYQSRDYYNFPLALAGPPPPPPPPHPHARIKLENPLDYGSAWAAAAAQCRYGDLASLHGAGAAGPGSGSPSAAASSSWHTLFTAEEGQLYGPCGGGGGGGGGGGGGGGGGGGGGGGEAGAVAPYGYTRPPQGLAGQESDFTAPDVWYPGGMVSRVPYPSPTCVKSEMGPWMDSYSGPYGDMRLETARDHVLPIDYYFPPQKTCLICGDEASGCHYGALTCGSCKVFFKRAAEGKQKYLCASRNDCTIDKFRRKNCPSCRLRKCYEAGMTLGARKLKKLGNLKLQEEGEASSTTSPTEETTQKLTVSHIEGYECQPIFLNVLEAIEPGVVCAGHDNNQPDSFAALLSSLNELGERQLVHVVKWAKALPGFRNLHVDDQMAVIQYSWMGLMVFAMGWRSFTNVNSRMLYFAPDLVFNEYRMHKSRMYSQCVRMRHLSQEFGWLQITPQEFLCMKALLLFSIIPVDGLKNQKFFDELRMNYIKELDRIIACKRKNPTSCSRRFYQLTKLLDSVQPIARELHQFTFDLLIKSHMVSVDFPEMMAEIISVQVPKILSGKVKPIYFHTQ

CN1C[C@H](CNC(=O)OCc2ccccc2)C[C@@H]2c3cccc4c3c(cn4C)C[C@H]21
active: [4] 26.8 µM | [6] 21.3 µM
inactive: [1] | [2] | [3] | [5] | [7] | [8] | [9] | [10] | [11] | [12] | [13] | [14]

CCCCC(CC)COP(=O)(Oc1ccccc1)Oc1ccccc1 (configuration not stated)
inactive: [1] | [2] | [3] | [4] | [5] | [15] | [16] | [8] | [9] | [10] | [17] | [11] | [12] | [13] | [18] | [14]

OC(c1ccc(Cl)cc1)(c1ccc(Cl)cc1)c1cccnc1
active: [6] 38.9 µM | [19] 27.3 µM
inactive: [1] | [2] | [3] | [4] | [5] | [8] | [9] | [10] | [17] | [11] | [12] | [13] | [18] | [14]

CCOP(=S)(OCC)Oc1nc(Cl)c(Cl)cc1Cl
68.7 µM (active) and inactive: [14]
active: [19] 27.4 µM
48.7 µM (active) and inactive: [13]
inactive: [1] | [3] | [4] | [15] | [8] | [9] | [10] | [17] | [11] | [12]
19.5 µM (active) and inactive: [16]
43.4 µM (active) and inactive: [18]
21.9 µM (active) and inactive: [6]
39 µM (active) and inactive: [2]

CC1(C)CCC(Cc2ccc(Cl)cc2)C1(O)Cn1cncn1 (configuration not stated)
active: [4] 54.9 µM | [6] 24.5 µM | [11] 61.1 µM
inactive: [1] | [2] | [3] | [5] | [7] | [8] | [10] | [17] | [13] | [18] | [14]

COCC(C)N(C(=O)CCl)c1c(C)csc1C (configuration not stated)
inactive: [1] | [2] | [3] | [5] | [15] | [6] | [16] | [7] | [8] | [9] | [17] | [11] | [20] | [12] | [13] | [18]

CCOC(=O)CBr
inactive: [1] | [2] | [3] | [4] | [5] | [15] | [7] | [8] | [9] | [10] | [17] | [13] | [18] | [14]

CCCCCCCCCC(=O)O[C@H]1CC[C@H]2[C@@H]3CCC4=CC(=O)CC[C@@H]4[C@H]3CC[C@]12C
inactive: [1] | [3] | [4] | [5] | [15] | [6] | [16] | [8] | [9] | [10] | [17] | [11] | [20] | [13] | [18] | [14]

CCC(Br)(CC)C(=O)NC(N)=O
inactive: [1] | [3] | [4] | [5] | [15] | [6] | [16] | [7] | [8] | [9] | [10] | [17] | [12] | [13] | [18] | [14]

N#Cc1cc(I)c(O)c(I)c1
active: [19] 54.5 µM
inactive: [1] | [3] | [4] | [5] | [15] | [16] | [8] | [9] | [12] | [13] | [14]

O=[N+]([O-])C(Br)(CO)CO
active: [18] 48.6 µM | [14] 61.1 µM
inactive: [1] | [2] | [3] | [5] | [16] | [7] | [8] | [10] | [17] | [19] | [11] | [20] | [13]

C=CC(=O)OC(C)(C)C
inactive: [1] | [3] | [4] | [5] | [15] | [6] | [16] | [7] | [8] | [9] | [10] | [17] | [12] | [13] | [18] | [14]

O=C(NC(=O)c1c(F)cccc1F)Nc1ccc(OC(F)(F)C(F)OC(F)(F)F)c(Cl)c1 (configuration not stated)
inactive: [1] | [3] | [4] | [5] | [15] | [6] | [16] | [7] | [8] | [9] | [10] | [17] | [11] | [12] | [13] | [18] | [14]

Nc1nc(N)nc(N)n1
inactive: [1] | [3] | [4] | [5] | [15] | [6] | [16] | [7] | [8] | [9] | [10] | [17] | [13] | [18] | [14]

O=C(O)C(F)(F)C(F)(F)C(F)(F)C(F)(F)C(F)(F)C(F)(F)C(F)(F)C(F)(F)C(F)(F)C(F)(F)F
inactive: [1] | [2] | [5] | [15] | [6] | [16] | [7] | [10] | [17] | [12] | [13] | [18] | [14]
